Experimental data taken from PubChem BioAssay (Tox21).
Values joined by “and” are separate entries in the source; they are usually repeats but may differ in a detail not shown here. Identical values can stand only once. Records with an inconclusive call do not appear. The source holds several records for some structures; these can differ, active in one and inactive in another. Active and inactive are the calls of the source. Unless noted, calls come from the whole dose curve; as a rule, active = well fitted curve in the direction sought with a large enough effect in the repeat runs; inconclusive = weak or mixed curves; inactive = no such curve, though single readings can be large; an effect the other way counts as inactive or inconclusive.

Key:
[1] = qHTS assay to identify small molecule agonists of the hypoxia (HIF-1) signaling pathway - cell viability counter screen (AID 1224844; calls by dose curve; note: nearly all actives have a fitted effect of over 50% in size; note: potency is the fitted concentration of half-maximal effect)
Procedure, shortened: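 In this counter screen, HRE-bla ME-180 cell viability after 17 hrs of compound exposure at 37C was read by CellTiter-Glo luminescence, multiplexed with the beta-lactamase reporter measurement.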

[2] = qHTS assay to identify small molecule agonists of H2AX (AID 1224845; active = well fitted activation curve with a large enough effect in the signal ratio in the repeat runs, not every such curve was filed as active; the % refers to the signal ratio; note: potency is the fitted concentration of half-maximal effect)
Procedure, shortened: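 Phospho-H2AX Ser139 measured by HTRF (ex 320 nm; em 665 and 620 nm) after 24 hr antibody incubation. Compounds, 15 concentrations, 0.76% DMSO, were applied to CHO-K1 cells for 3hr at 37C before lysis.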

[3] = qHTS assay to identify small molecule agonists of H2AX - cell viability counter screen (AID 1224847; calls by dose curve; note: nearly all actives have a fitted effect of over 30% in size; note: potency is the fitted concentration of half-maximal effect)
Procedure, shortened: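 Quantitative HTS viability measurement: CHO-K1 wild-type cells in serum (10% FBS) medium, short 3 hr drug exposure at 37C with 0.76% DMSO, CellTiter-Glo luminescent detection.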

[4] = qHTS RealTime-Glo MT Cell Viability Assay in HepG2 cells - 24 hour (AID 1224867); note: nearly all actives have a fitted effect of over 50% in size; note: potency is the fitted concentration of half-maximal effect
Procedure, shortened: (§1)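 Luminescence read-out: viable HepG2 cells reduce a prosubstrate to a NanoLuc substrate, giving a signal proportional to live cell number. Reads taken at 0, 8, 16, 24, 32 and 40 h of compound exposure at 37 C.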

[5] = qHTS RealTime-Glo MT Cell Viability Assay in HEK293 cells - 32 hour (AID 1224868); note: nearly all actives have a fitted effect of over 50% in size; note: potency is the fitted concentration of half-maximal effect
Procedure, shortened: (§2)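 Nonlytic real-time viability readout: viable cells convert prosubstrate to NanoLuc substrate, giving luminescence proportional to live cell number. HEK293, 600 cells/well, compound added after 5 h, continuous culture at 37 C.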

[6] = A CellTox Green Cytotoxicity Assay to monitor cytotoxicity in HEK293 cells - 0 hour (AID 1224869); note: nearly all actives have a fitted effect of over 50% in size
Procedure, shortened: (§3)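 Real-time, in one plate: 600 HEK293 cells/well with dead-cell DNA dye, pinned compound after 5 h, 37 C incubation over 40 h; viable cells give no appreciable fluorescence.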

[7] = qHTS RealTime-Glo MT Cell Viability Assay in HepG2 cells - 40 hour (AID 1224870); note: nearly all actives have a fitted effect of over 50% in size; note: potency is the fitted concentration of half-maximal effect
Procedure, shortened: (§4)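 Real-time viability: cells seeded at 600 per well together with NanoLuc and cell-permeant prosubstrate, compounds added after 5 h incubation. Luminescence tracked at 0, 8, 16, 24, 32 and 40 h of exposure.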

[8] = A CellTox Green Cytotoxicity Assay to monitor cytotoxicity in HEK293 cells - 40 hour (AID 1224871); note: nearly all actives have a fitted effect of over 45% in size; note: potency is the fitted concentration of half-maximal effect
Procedure, shortened: as §3

[9] = qHTS RealTime-Glo MT Cell Viability Assay in HEK293 cells - 16 hour (AID 1224872); note: nearly all actives have a fitted effect of over 50% in size; note: potency is the fitted concentration of half-maximal effect
Procedure, shortened: as §2

[10] = qHTS RealTime-Glo MT Cell Viability Assay in HepG2 cells - 8 hour (AID 1224873); note: nearly all actives have a fitted effect of over 55% in size; note: potency is the fitted concentration of half-maximal effect
Procedure, shortened: as §4

[11] = qHTS RealTime-Glo MT Cell Viability Assay in HEK293 cells - 40 hour (AID 1224874); settings: RealTime-Glo luminescence; max response: stronger effect = lower value; note: nearly all actives have a fitted effect of over 50% in size; note: potency is the fitted concentration of half-maximal effect
Procedure, shortened: (§5)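 Kinetic, non-lysing viability readout. Seed HEK293 (600/well) with reagent, incubate 5 h at 37 C/5% CO2, pin 23 nL compound in DMSO, incubate at 37 C, read luminescence at 0, 8, 16, 24, 32, 40 h.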

[12] = A CellTox Green Cytotoxicity Assay to monitor cytotoxicity in HEK293 cells - 24 hour (AID 1224875); note: nearly all actives have a fitted effect of over 45% in size; note: potency is the fitted concentration of half-maximal effect
Procedure, shortened: as §3

[13] = A CellTox Green Cytotoxicity Assay to monitor cytotoxicity in HepG2 cells - 16 hour (AID 1224876); note: nearly all actives have a fitted effect of over 45% in size; note: potency is the fitted concentration of half-maximal effect
Procedure, shortened: (§6)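 Cytotoxicity was tracked as dead-cell DNA fluorescence in HepG2 cells treated with test compounds at 37 C; each time-point value comes from one kinetic series spanning 0, 8, 16, 24, 32 and 40 h.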

[14] = qHTS RealTime-Glo MT Cell Viability Assay in HepG2 cells - 32 hour (AID 1224877); note: nearly all actives have a fitted effect of over 55% in size; note: potency is the fitted concentration of half-maximal effect
Procedure, shortened: as §1

[15] = A CellTox Green Cytotoxicity Assay to monitor cytotoxicity in HepG2 cells - 24 hour (AID 1224878); note: nearly all actives have a fitted effect of over 45% in size; note: potency is the fitted concentration of half-maximal effect
Procedure, shortened: as §6

[16] = A CellTox Green Cytotoxicity Assay to monitor cytotoxicity in HepG2 cells - 40 hour (AID 1224879); note: nearly all actives have a fitted effect of over 40% in size; note: potency is the fitted concentration of half-maximal effect
Procedure, shortened: as §6

[17] = qHTS assay to identify small molecule antagonists of the estrogen related receptor (ERR) signaling pathway from Tox21 library (AID 1224848); note: nearly all actives have a fitted effect of over 50% in size; note: potency is the fitted concentration of half-maximal effect
Procedure, shortened: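 Luciferase luminescence (ONE-Glo, 30 min room temperature) was the read-out. Cells of the NTP-supplied ERR line, 2,000 per well, were given 6 h at 37 C before compound addition in DMSO and 18 h exposure at 37 C.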

[18] = qHTS assay to identify small molecule agonists of the estrogen related receptor (ERR) signaling pathway from Tox21 library (AID 1224849; calls by dose curve; note: nearly all actives have a fitted effect of over 15% in size); settings: ERR reporter cell line, ONE-Glo luciferase, 18 h; at 92.4 µM (top of the series) unless noted
Procedure, shortened: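 Luciferase activity in ERR pathway reporter cells served as the agonist readout; exposure lasted 18 h at 37 C, with ONE-Glo detection after 30 min at room temperature.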

[19] = qHTS RealTime-Glo MT Cell Viability Assay in HEK293 cells - 0 hour (AID 1224880)
Procedure, shortened: as §5
% is set by controls: 0 for no effect and ±100 for the full control effect.

O=C1C=CC(=O)N1c1ccc(Cc2ccc(N3C(=O)C=CC3=O)cc2)cc1
active: Potency [1] 11 µM | Potency [3] 50.5 µM | Potency [4] 12.3 µM | Potency [5] 11 µM | Potency [7] 15.5 µM | Potency [8] 11 µM | Potency [9] 17.4 µM | Potency [10] 12.3 µM | Potency [11] 12.3 µM | Potency [12] 38.9 µM | Potency [13] 13.8 µM | Potency [14] 12.3 µM | Potency [15] 11 µM | Potency [16] 7.76 µM
inactive: Potency [2] | Potency [6]

CCCN(CCC)C(=O)C(CCC(=O)OCCCN1CCN(CCOC(=O)Cc2c(C)n(C(=O)c3ccc(Cl)cc3)c3ccc(OC)cc23)CC1)NC(=O)c1ccccc1 (centres undefined)
inactive: Potency [2] | Potency [3] | activity change, positive = activation [18] -47.5% [at 42.5 µM] | Potency [7] | Potency [8] | Potency [12] | Potency [19]
active: Potency [1] 19 µM | Potency [17] 29.8 µM | Potency [9] 21.3 µM | Potency [15] 23.9 µM | Potency [16] 23.9 µM

CSc1ccc(/C=C2/C(C)=C(CC(=O)O)c3cc(F)ccc32)cc1
active: Potency [1] 10.7 µM
inactive: Potency [2] | Potency [3] | Potency [17] | Potency [4] | Potency [5] | Potency [7] | Potency [8] | Potency [9] | Potency [10] | max response [11] 9.83% | Potency [12] | Potency [13] | Potency [14] | Potency [15] | Potency [16] | Potency [19]

Cc1cc(O)c(C(C)(C)C)cc1C(C)(C)C
inactive: activity change, positive = activation [18] -68.9% | Potency [6] | Potency [19]
active: Potency [1] 43.6 µM | Potency [2] 89.8 µM | Potency [3] 50.5 µM | Potency [17] 61.1 µM | Potency [4] 43.6 µM | Potency [8] 24.5 µM | Potency [9] 19.5 µM | Potency [10] 38.9 µM | Potency [12] 24.5 µM | Potency [13] 21.9 µM | Potency [14] 43.6 µM | Potency [15] 21.9 µM | Potency [16] 24.5 µM

CCCCC(CC)COP(=O)(O)OCC(CC)CCCC (centres undefined)
inactive: Potency [2] | Potency [3] | activity change, positive = activation [18] -51.6% and -55.8% | Potency [4] | Potency [7] | Potency [9] | Potency [10] | Potency [14] | Potency [19]
active: Potency [1] 17.4 µM and 5.49 µM | Potency [17] 30.7 µM and 27.3 µM | Potency [8] 43.6 µM | Potency [12] 43.6 µM | Potency [16] 54.9 µM
49.1 µM (active) and inactive: Potency [15]

C[C@H](CCC(=O)O)[C@H]1CC[C@H]2[C@@H]3CC[C@@H]4C[C@H](O)CC[C@]4(C)[C@H]3CC[C@]12C
active: Potency [1] 43.5 µM and 34.7 µM | Potency [2] 89.4 µM and 56.6 µM | Potency [3] 100 µM and 80 µM
inactive: Potency [17] | activity change, positive = activation [18] -9.3% and -27.2% | Potency [4] | Potency [6] | Potency [7] | Potency [8] | Potency [9] | Potency [10] | max response [11] -16.2% and -15.3% | Potency [12] | Potency [14] | Potency [19]

CCCCCCCCCCCCCCCCCC[N+](C)(C)Cc1ccccc1
inactive: Potency [2] | Potency [6] | Potency [19]
active: Potency [1] 24.8 µM | Potency [3] 45.4 µM | Potency [17] 19.5 µM | Potency [4] 49.5 µM | Potency [7] 22.1 µM | Potency [8] 19.7 µM | Potency [9] 17.5 µM | Potency [10] 49.5 µM | Potency [11] 1.75 µM | Potency [12] 24.8 µM | Potency [13] 44.1 µM | Potency [14] 35 µM | Potency [15] 24.8 µM | Potency [16] 19.7 µM

O=C(NO)C1(NS(=O)(=O)c2ccc(Oc3ccc(F)cc3)cc2)CCOCC1
inactive: Potency [1] | Potency [2] | Potency [3] | Potency [4] | Potency [6] | Potency [7] | Potency [8] | Potency [9] | Potency [10] | Potency [12] | Potency [13] | Potency [14] | Potency [15] | Potency [16]
active: Potency [17] 27.3 µM

CC(C)=CCOc1ccc(/C=C/C(=O)c2ccc(OCC=C(C)C)cc2OCC(=O)O)cc1
inactive: Potency [1] | Potency [2] | Potency [3] | Potency [4] | Potency [5] | Potency [6] | Potency [7] | Potency [8] | Potency [9] | Potency [10] | max response [11] 1.22% | Potency [12] | Potency [13] | Potency [14] | Potency [16] | Potency [19]
